Consider 20 compounds from ChEMBL document CHEMBL3988442, “University of Dundee, Small-Polar-MMV Screening Library” (2021).

The assay deals with AMP-activated protein kinase, AMPK (Homo sapiens) (UniProt P54646+O43741+P54619+Q9UGJ0+Q9Y478+Q13131+Q9UGI9). Briefly: AMP-dependent Kinase enzyme assay. An in vitro enzyme assay that detects ADP turnover that is directly proportional to AMPK activity. This uses naive AMPK that is activated during the assay with MK-8722. Type of assay: functional. Details: scale not given: direction of the effect not stated beside the values. The following applies: 30 µM.
With `CC(C)(C)OC(=O)N[C@H]1CCN(c2cncc(Br)c2)C1`, the Percent Effect amounted to 6.52%. For `CCN(Cc1cccnc1)C1CCN(c2ccccc2)C1=O` (stereo not given), the Percent Effect is -2.42%. Take `Cc1nc2cc(-c3nccn3C)nn2c(N2CCC(O)CC2)c1C`: the Percent Effect turned out to be 20.2%. As for `CCc1cc(NCCCNS(C)(=O)=O)nc(-c2ccccn2)n1`, the Percent Effect was -7.82%. Regarding `O=c1[nH]c2ccc(S(=O)(=O)N(CCO)Cc3ccncc3)cc2[nH]1`, the Percent Effect was determined as 15.8%. As for `Cc1cc(-n2cccn2)ccc1CN1C[C@@H](CN(C)C)[C@@H](CO)C1`, the Percent Effect is -2%. Next, `Cc1ccc(N2CCCC(Nc3nn4cc(C)nc4s3)C2)nn1` (stereo not given): 8.12%.

For the compound `CC(NCc1cccc(NC(=O)C2CCCCC2)c1)c1cnn(C)c1` (stereo not given), the Percent Effect turned out to be 4.61%. As to `Cn1cc(CC(=O)N2CCCC(c3ccn[nH]3)C2)cn1` (stereo not given), the Percent Effect is -1.05%. Next, `COc1ccc(Cc2nnc(NC(=O)C3CC34CCC4)s2)cc1OC` (stereo not given): 4.1%. As to `Cc1ccccc1[C@@H]1CN(Cc2ccc(C(F)(F)F)nc2)C[C@H]1C(=O)O`, the Percent Effect was -5.65%. Regarding `CC(NC(=O)N1CCC1)c1ccc(S(C)(=O)=O)cc1` (stereo not given), the Percent Effect came to 4.53%. Regarding `COCCN(C)C[C@@H]1CN(c2nc(C)cc(C)n2)C[C@@H]1CO`, the Percent Effect stood at 2.16%. For `COc1ccc(N2CCC(NC(=O)c3ccc(C#N)cc3)CC2)cc1`, the Percent Effect is 5.1%. Consider `O=C(c1cccnc1)N1CCOC(Cc2ccccc2Cl)C1` (stereo not given), for which the Percent Effect turned out to be 11%. Consider `O=C(c1nnn(-c2ccc(Cl)cc2)n1)N(CCO)Cc1ccccc1`, for which the Percent Effect worked out at 3.07%.

As to `CCC(C)Oc1ccc(CNCCNC(C)=O)cc1OC` (stereo not given), the Percent Effect worked out at 2.89%. Next, `O=C(NC1CCCC1)N1C[C@H]2CN(c3ccncc3)C[C@@]2(C(=O)O)C1`: 9.08%; `CC(C(=O)N1CCCC1)N1CCN(c2ncc(Cl)cn2)CC1` (stereo not given): -1.02%. Take `CCc1nnc2n1CCN(c1nc(C)cc(N(C)C)n1)C2`: the Percent Effect is -7.79%.
